Screens (PubChem)
ssDAF-12 act: activators of S. stercoralis DAF-12 nuclear receptor; HEK293 ssDAF-12/GRIP1 lit1-tk-luc reporter, luminescence; % of 3 µM dafachronic acid response; activation, % at 6.8 µM; 370,000 tested, 1% active; AID 652126;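 active = activation above the mean over all tested compounds plus 3 SD, cut at about 0.9% in these data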;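 also: 0% = DMSO-only wells and 100% = 3 µM delta7-dafachronic acid wells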
DAX1 inh-1: NR0B1 (DAX1) inhibition; HEK293 Gal4-DAX1 luciferase reporter, luminescence; inhibition, % at 6.75 µM; 340,000 tested, 0.99% active;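 active = inhibition above the mean over all tested compounds plus 3 SD, cut at about 4.2% in these data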;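 also: 0% = DAX1-transfected cells with DMSO and 100% = empty-vector control cells with DMSO; inhibition shows as a rise in luminescence from relieved DAX1 repression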
hcDAF12 agonist: activates DAF-12 receptor from parasite H. contortus; HEK293 hcDAF-12 lit1-tk-luc reporter, luminescence; 0% DMSO, 100% Δ7-dafachronic acid; activation, % at 6.8 µM; 370,000 tested, 1.4% active; AID 652067;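 active = activation above the mean of all tested compounds plus 3 SD, cut at about 5.5% in these data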;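 also: 100% = response to 3 µM Δ7-dafachronic acid high control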
DAX1 inh-2: DAX1 (NR0B1) inhibition, primary screen; HEK293T StAR-luciferase reporter, SF-1/DAX-1 repression relief; inhibition, % at 6.8 µM; 370,000 tested, 1.1% active;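 active = inhibition above the mean over all tested compounds plus 3 SD, cut at about 3.6% in these data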;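 also: 0% = DAX-1 cells with DMSO and 100% = cells lacking DAX-1 with DMSO; higher inhibition means more luminescence from relief of DAX-1 repression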
hgDAF12 agonist: hgDAF-12 agonism, primary luciferase screen. HEK293 GAL4-hgDAF12 UAS-luciferase reporter, agonist luminescence; normalized to butyrate control. activation, % at 6.8 µM. 370,000 tested, 1.8% active;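 active = activation above a cutoff set at the mean of all screened compounds plus 3 SD, cut at about 10% in these data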;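 also: 0% = DMSO wells and 100% = sodium butyrate wells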
LXR ag: LXR-beta agonism as hcDAF-12 counter-screen; activation, % at 6.8 µM; shares compounds with hcDAF12 agonist; HEK293 Gal4-LXR tk-luc reporter, luminescence, 24 h; normalized: DMSO 0%, positive control 100%; 3,400 tested, under 10 active; AID 743027;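 active = mean percent activation of the reporter above a cutoff set as the average over tested compounds plus their standard deviation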
Target sequence (P55055 whole entry, looked up, the tested form may be a part): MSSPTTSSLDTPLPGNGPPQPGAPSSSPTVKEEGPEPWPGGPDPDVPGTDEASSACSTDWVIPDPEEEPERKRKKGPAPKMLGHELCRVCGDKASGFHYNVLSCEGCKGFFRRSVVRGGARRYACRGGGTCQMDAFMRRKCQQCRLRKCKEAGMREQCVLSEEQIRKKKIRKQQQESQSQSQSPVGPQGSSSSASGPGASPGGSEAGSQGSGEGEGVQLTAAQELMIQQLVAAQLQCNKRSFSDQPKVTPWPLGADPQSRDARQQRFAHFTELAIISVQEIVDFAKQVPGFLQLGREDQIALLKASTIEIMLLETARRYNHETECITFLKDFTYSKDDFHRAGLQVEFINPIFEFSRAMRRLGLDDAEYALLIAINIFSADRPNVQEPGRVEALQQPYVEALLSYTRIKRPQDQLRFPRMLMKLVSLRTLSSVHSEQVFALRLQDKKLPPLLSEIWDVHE
hcDAF12 ag: confirmation of H. contortus DAF-12 agonists | AID 743032 | 3,400 tested, 61% active | activation, % at 6.8 µM | HEK293 hcDAF-12 lit1-tk-luc reporter, luminescence; % of Δ7-dafachronic acid response | shares compounds with hcDAF12 agonist;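 active = mean activation across triplicate tests above the threshold derived from the earlier primary screen, cut at about 5.5% in these data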;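 also: 0% = DMSO only wells and 100% = 3 µM Δ7-dafachronic acid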
Starred values were filed as active, the others as inactive; . = no result shown. Rows were chosen to be rich in hits. Some 4.1% of all compounds tested hit in one or more screens of this group.

SMILES	ssDAF-12 act	DAX1 inh-1	hcDAF12 agonist	DAX1 inh-2	hgDAF12 agonist	LXR ag	hcDAF12 ag
O=[N+]([O-])c1ccc(-c2ccc(S(=O)(=O)N3CCOCC3)cc2)cc1	-1	4.5*	6.6*	0	2	0	1
Nc1[nH]c(C(=O)c2ccc(Cl)cc2)c(-c2ccc(Br)cc2)c1C(=O)c1c[nH]c2ccc(F)cc12	-1	.	1	1	3	.	.
O=C1c2ccccc2-c2nnc(-c3ccccc3)cc21	1.8*	1	7.6*	3	8	1	6.0*
COCCNC(=O)CN1C(=O)NC2(CCOc3ccccc32)C1=O (stereo not given)	-1	0	7.2*	0	0	0	4
COc1ccc([C@H](C#Cc2ccccc2)CC(=O)O)cc1OC1CCCC1	-1	.	-1	0	-2	.	.
Nc1[nH]c(C(=O)c2ccccc2)c(-c2cccc3ccccc23)c1C(=O)NCc1ccc(F)c(F)c1	-1	.	0	0	1	.	.
C/C(=N\Nc1ccccc1[N+](=O)[O-])c1ccccc1O	0	4.4*	6.9*	0	6	1	14*
S=C(NNc1ccnc2cc(Cl)ccc12)Nc1ccc(Cl)cc1Cl	-2	0	-1	-1	0	.	.
Nc1nc2c(Cl)cc(Cl)cc2s1	-2	-1	1	-1	1	.	.
C=CCN1C(=O)[C@@H](CC(=O)N2CCSCC2)[C@]2(C(=O)OCC)CCCCC/C=C/12	-1	.	-1	1	-1	.	.
Cc1ccc2nc(-c3ccc(NC(=O)COC(=O)c4ccc([N+](=O)[O-])o4)cc3)sc2c1	1.3*	2	7.4*	4.0*	23*	2	8.8*
Cc1c(C(=O)Nc2ccc(Cl)cc2)c2ccccn2c1C(=O)c1ccc(F)cc1	-1	0	1	1	0	.	.
O=C(Nc1nnc(SCc2ccccc2F)s1)c1ccco1	-2	-1	0	0	0	.	.
COc1cccc2sc(Nc3nnc(-c4ccc(F)cc4)o3)nc12	0	0	7.8*	-1	4	0	4
O=C(NC(=S)Nc1ccccc1Br)C1CC1	-1	1	0	1	3	.	.
CC(=O)Nc1cccc(NC(=O)Cc2cccs2)c1	-1	0	0	0	0	.	.
Cc1c(Cl)cccc1NC(=O)c1ccco1	-1	0	-1	0	0	.	.
Cn1cc(C(=O)Nc2ccccn2)c(=O)c2ccccc21	1.7*	3	7.0*	0	5	1	12*
CCN1CCCC1CNC(=O)c1cc2ccc(OC)cc2[nH]1 (stereo not given)	0	0	6.6*	1	3	0	2
O=C(c1ccncc1)N1CC[C@H]2[C@H](CCCN2Cc2ccccc2)C1	-1	.	-2	1	2	.	.
CCN(CC)C(=O)CC[C@H]1CC[C@]2(CCCN(C(=O)c3ccno3)C2)O1	-1	.	-1	3	-4	.	.
COc1ccccc1C(=O)Nc1ccc2ccccc2c1	1.6*	3	20*	1	14*	1	12*
COc1cccc(/C=N/Nc2ccccc2C(=O)O)c1O	1.4*	5.0*	7.8*	3	9	1	11*
COc1ccc(/C=C2\CCc3ccccc3C2=O)cc1O	1	-2	8.5*	0	6	1	6.9*
Cc1ccc(S(=O)(=O)[N-]c2nc3ccccc3nc2-n2cc[n+](CCC(C)C)c2)cc1	0	1	2	1	0	.	.
SMILES	ssDAF-12 act	DAX1 inh-1	hcDAF12 agonist	DAX1 inh-2	hgDAF12 agonist	LXR ag	hcDAF12 ag
CN(C)[C@@H]1CCN(c2ccc3c(c2)OCCCN(C2CC2)S3(=O)=O)C1	-1	.	1	-1	1	.	.
CC(=O)c1cccc(NC(=O)c2cc(-c3ccc(F)cc3)on2)c1	0	0	0	0	4	.	.
c1ccc(-c2ccc(-c3ccccn3)nn2)nc1	-1	.	6.9*	3	7	1	8.7*
CCn1nc(C)c(/C=N/NC(=O)c2ccoc2C)c1C	0	3	2	3	9	.	.
CC1CCc2c(nc3sc4c(c3c2N)CCCC4)C1 (stereo not given)	0	1	7.1*	2	21*	1	2
Oc1ccccc1-c1cc(-c2ccccc2)n[nH]1	4.5*	5.9*	19*	3.7*	19*	2	21*
CCOC(=O)N[C@H](C(=O)N1CCC[C@H]1C(=O)NCCc1ccccc1Cl)C1CCCCC1	-1	.	4	1	-2	.	.
O=C(N[C@H](C(=O)N1CCC[C@H]1C(=O)NCc1ccccc1)c1ccccc1)c1ccc(Cl)c(Cl)c1	-1	.	0	0	3	.	.
O=C(Cc1cccs1)Nc1cccc(-c2nc3cc4ccccc4cc3[nH]2)c1	1	1	9.4*	3	13*	2	5
O=C(NC(=S)Nc1cc([N+](=O)[O-])ccc1O)C1CC1	-1	0	9.6*	0	3	0	1
c1ccc2nc(-c3nc4ccccc4o3)ccc2c1	0	-3	13*	1	4	2	23*
O=C(Nc1ccccn1)c1cc(-c2ccc(Cl)s2)nc2ccccc12	-1	-1	0	-2	2	.	.
O=C(/C=C/c1cnc2ccccc2n1)NC12CC3CC(CC(C3)C1)C2	0	1	11*	3	7	2	10*
C/C(=N/NC(=O)Cc1cccs1)c1cccc([N+](=O)[O-])c1	-1	.	-1	-1	0	.	.
COc1ccc(-c2cc(-c3ccccc3O)[nH]n2)cc1	4.4*	2	20*	3.7*	22*	3	23*
CC(=O)C1CCCN(C(=O)c2ccc3oc(CCc4ccccc4)nc3c2)C1 (stereo not given)	1	1	7.0*	3.9*	4	0	3
O=C(CCSc1nc2ccccc2o1)N1CCOCC1	0	1	7.1*	0	1	0	3
COC(=O)C1=C(C)N(C)C(=NCc2ccccc2)NC1c1ccccc1 (stereo not given)	-1	.	1	0	1	.	.
COC(=O)[C@@]12CCCCC3=C1N(CCC3)C(=O)[C@H]2CC(=O)NCCC(C)C	-1	.	-2	-1	-1	.	.
S=c1nc(-c2ccc(Br)cc2)[nH]c2ccccc12	1	1	7.3*	1	0	0	9.0*
CCOc1ccc(NC(=S)NNc2ccnc3cc(Cl)ccc23)cc1	-2	1	7.9*	1	0	-1	-2
CN(C)c1ccc(N=Cc2nc(-c3ccccc3)oc2OC(=O)c2ccccc2)cc1	-1	1	6.8*	2	13*	0	4
